An excerpt weighted towards active compounds, which were near 7.2% of everything screened.
SNCA expr inh: Primary qHTS assay for inhibitors of alpha-synuclein gene (SNCA) expression. AID 1671194, 2021. HEK-293 SNCA-luciferase knock-in, luminescence, 24 h. actives 0.17% (n = 140,000). Potency, µM (top dose mostly 57.2 µM), for the others: top-dose activity change, negative = inhibition, usual class: inhibitors;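 also: plate controls were DMSO cells for no effect and cell-free wells for full effect; nearly all actives have a fitted effect of over 45% in size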
HEK293 tox: Cytotoxic Profiling in HEK 293 Cell Line of Diverse Libraries Using Quantitative High-Throughput Screening; actives 6.6% (n = 94,000); Potency, µM (series often up to 115 µM), without a hit: at the highest dose activity change, negative = cytotoxicity, actives largely listed as inhibitors; HEK 293 viability, ATP luminescence (CellTiter-Glo), 48-72 h; also: % is scaled to controls: 0 for no effect and ±100 for the full control effect; nearly all actives have a fitted effect of over 60% in size
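Viability of HEK 293 cells, plated at 250 cells/well, was judged by cellular ATP after compound treatment for 48 or 72 hr. Luminescence was imaged 10 min after CellTiter-Glo addition at room temperature.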
NIH3T3 tox: Cytotoxic Profiling in NIH 3T3 Cell Line of Diverse Libraries Using Quantitative High-Throughput Screening | actives 4.3% (n = 94,000) | NIH 3T3 viability, CellTiter-Glo ATP luminescence, 48-72 h | Potency, µM (top dose mostly 96.7 µM), without a hit: top-dose activity change, negative = cytotoxicity, actives largely listed as inhibitors | AID 1345082, 2018; also: % is scaled to controls: 0 for no effect and ±100 for the full control effect; nearly all actives have a fitted effect of over 55% in size
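Luminescent ATP readout (CellTiter-Glo, 10 min RT) after 48 or 72 hr compound exposure of NIH 3T3 cells seeded at 400 cells/well in 1536-well format; quantitative HTS.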
SNCA viab count: GF-AFC viability counterscreen for inhibitors of alpha-synuclein gene (SNCA) expression. HEK-293-SNCA-luc viability, GF-AFC fluorescence, 24 h. Potency, µM (titrated, usually from 57.1 µM), without a hit: at the highest dose activity change, negative = cytotoxicity, actives largely listed as cytotoxic. actives 0.12% (n = 150,000). AID 1671193, 2021;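 also: 0% = DMSO-treated cells and -100% = medium-only wells without cells; nearly all actives have a fitted effect of over 30% in size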
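Cytotoxicity counterscreen: after 24 h compound treatment of genome-edited SNCA-luciferase HEK-293 cells, live-cell protease substrate GF-AFC read by fluorescence after 30 min; activity scaled between DMSO (0%) and medium-only (-100%), curves Hill-fitted.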
NPR1 antag: Natriuretic polypeptide receptor (hNpr1) antagonism - Primary qHTS; actives 1.6% (n = 76,000); HEK293 hNpr1 GloSensor cGMP, ANP-stimulated luminescence; Potency, µM (top dose mostly 46.3 µM), for the others: at the top dose activity change, negative = inhibition, hits mostly inhibitors; calls by dose curve; also: % is scaled to controls: 0 for no effect and ±100 for the full control effect; nearly all actives have a fitted effect of over 60% in size
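HEK293 cells stably expressing human Npr1 and cGMP GloSensor pGS-40F, loaded 2 h with 2% GloSensor reagent, given compound 30 min at room temperature. Luminescence read before and 20 min after 0.1 nM hNppA.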
FLuc inh-1: Firefly luciferase inhibition profiling of diverse chemical library using quantitative high-throughput screening. Luciferin 4-monooxygenase (Photinus pyralis), P08659. purified P. pyralis luciferase, luminescence, biochemical. Potency, µM (highest dose often 115 µM), most hits filed as inhibitors. actives 2.5% (n = 76,000). AID 1347043, 2019; also: % is scaled to controls: 0 for no effect and ±100 for the full control effect; nearly all actives have a fitted effect of over 65% in size
Target sequence (P08659 whole entry, looked up): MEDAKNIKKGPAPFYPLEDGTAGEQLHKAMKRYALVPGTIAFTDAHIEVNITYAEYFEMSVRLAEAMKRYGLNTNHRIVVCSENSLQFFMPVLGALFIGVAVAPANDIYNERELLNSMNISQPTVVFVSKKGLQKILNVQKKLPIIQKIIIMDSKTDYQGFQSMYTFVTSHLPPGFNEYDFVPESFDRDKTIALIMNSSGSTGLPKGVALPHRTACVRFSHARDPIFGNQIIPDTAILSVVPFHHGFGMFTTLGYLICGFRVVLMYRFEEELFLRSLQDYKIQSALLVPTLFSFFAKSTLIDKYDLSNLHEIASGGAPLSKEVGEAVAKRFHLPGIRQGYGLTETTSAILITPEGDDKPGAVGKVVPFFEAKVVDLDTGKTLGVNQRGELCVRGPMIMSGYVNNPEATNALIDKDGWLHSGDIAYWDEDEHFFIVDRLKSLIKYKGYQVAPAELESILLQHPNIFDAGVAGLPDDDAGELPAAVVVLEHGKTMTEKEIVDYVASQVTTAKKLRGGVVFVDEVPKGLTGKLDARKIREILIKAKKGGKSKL
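Inhibitors were tested against purified firefly luciferase in a biochemical, low-substrate format (both substrates at 10uM) and luminescence measured with a CCD imager.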
FLuc SDR -ATP: Firefly luciferase (FLuc-C-HiBiT) SDR gain of signal screen - without ATP; shares compounds with FLuc inh-1; Purified FLuc-C-HiBiT, Nano-Glo HiBiT luminescence, no ATP; Potency, µM (series often up to 32.7 µM), inactives show at the top dose activation (signal gain), hits mostly activators; actives 7.8% (n = 1,300); AID 1963318, 2024; also: nearly all actives have a fitted effect of over 55% in size
FLuc SDR ATP: Firefly luciferase (FLuc-C-HiBiT) SDR gain of signal screen - plus ATP; purified FLuc-C-HiBiT + ATP, HiBiT complementation luminescence; shares compounds with FLuc inh-1; AID 1963319, 2024; actives 8.7% (n = 1,300); Potency, µM (series often up to 32.7 µM), for the others: at the top dose activation (gain of signal), usual class: activators;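 also: signal reports ligand binding via conformational change of the enzyme rather than luciferase catalysis; % of control where 0% means no effect; nearly all actives have a fitted effect of over 55% in size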
FLuc inh-2: Firefly luciferase (FLuc-C-HiBiT) enzymatic inhibition screen - Functional assay | Potency, µM (highest dose often 32.7 µM), without a hit: top-dose activity change, negative = inhibition, actives largely listed as inhibitors | purified FLuc-C-HiBiT enzyme, luciferin luminescence | actives 42% (n = 1,300) | shares compounds with FLuc inh-1; also: % is scaled to controls: 0 for no effect and ±100 for the full control effect; nearly all actives have a fitted effect of over 70% in size
* = called active by the depositor; i = inactive; ? = inconclusive; nt = not tested or not shown; [ ] = remark or other dose. Unless noted, calls follow the shape of the dose curve; as a rule, active = well fitted curve in the direction sought with a large enough effect; inconclusive = small, poorly fitted or top-dose-only effect, or another doubt; inactive = no such curve, though single readings can be large; an effect the other way counts as inactive or inconclusive. Potency is read from the fitted curve at half-maximal effect.

SMILES	SNCA expr inh	HEK293 tox	NIH3T3 tox	SNCA viab count	NPR1 antag	FLuc inh-1	FLuc SDR -ATP	FLuc SDR ATP	FLuc inh-2
O=C(CCC(F)(F)F)N1CCC(CCC(=O)N2CCC(Cc3ccccc3)CC2)CC1	12.3%	?	?	-3.0%	?	i	nt	nt	nt
CN1CC(=O)N(c2ccccc2)Cc2c1ncnc2N1CCc2ccccc2C1	-15.4%	?	?	-8.0%	-3.6%	i	nt	nt	nt
CC(C)C1CNC(Cc2ccccc2)CN1C(=O)OC(C)(C)C (configuration not stated)	-16.9%[87.6 µM]	?	-14.8%[138 µM]	-8.5%[87.6 µM]	nt	nt	nt	nt	nt
Cc1ccccc1-n1nc(C)c(CCC(=O)N2CCSCC2)c1Oc1ccccc1F	-28.6%	?	?	-17.6%	-19.4%	i	nt	nt	nt
Cc1ccc(-c2nnc(SCc3ccccc3)o2)cc1	118.1%	nt	nt	6.1%	nt	nt	15.4%	17.6%	?
CCCNC(=O)c1cccc2c1CCN2C(=O)Nc1cccc(C)c1	17.3%	?	4.9%	-21.9%	-23.0%	5.01µM*	?	3.51µM*	2.48µM*
Cc1cc(CNC(=O)CC2C=CS(=O)(=O)C2)c2[nH]c(-c3ccccc3)c(C)c2c1 (configuration not stated)	79.8%	44.7µM*	39.8µM*	3.0%	-20.8%	6.31µM*	21.4%	13.3%	?
COc1cccc(-n2nnc(-c3nc(-c4ccccc4F)no3)c2C)c1	2.3%	nt	nt	7.0%	nt	nt	18.0%	?	5.56µM*
CN(Cc1nccs1)c1ccc(-c2nc(-c3ccccc3F)no2)cn1	23.8%	?	-5.5%	-2.9%	?	2.82µM*	14.9%	17.3%	?
CC(C)c1nc(C2Cc3ccccc3N2C(=O)NC2CCCC2)no1 (configuration not stated)	62.3%	?	?	-12.2%	?	7.94µM*	15.7%	14.9%	?
CC(C)(C)c1cc(C[C@@H]2CC[C@H](O)[C@@H](CNC(=O)C3CC3)O2)no1	65.3%[87.6 µM]	-6.4%[172 µM]	-10.8%[138 µM]	-0.1%[87.6 µM]	-11.7%[70.6 µM]	i	nt	nt	nt
O=C(CCC1CCN(C(=O)c2ccccc2Cl)CC1)N1CCc2ccccc2C1	10.9%	?	?	-5.7%	?	i	nt	nt	nt
Cn1ncc2c(C(=O)NCC3CCCCC3)cc(C(C)(C)C)nc21	-9.0%[87.6 µM]	-17.5%[172 µM]	-22.8%[138 µM]	4.5%[12.5 µM]	nt	nt	nt	nt	nt
Cn1ncc2c(C(=O)NCCCc3ccccc3)cc(-c3ccc(Cl)cc3Cl)nc21	-22.9%	?	?	-9.5%	nt	nt	nt	nt	nt
O=C(Nc1cccc2ccccc12)O[C@@H]1CO[C@H]2[C@@H]1OC[C@@H]2Nc1nccc(-c2ccccc2)n1	?	?	-24.6%	-12.6%	-10.4%	i	nt	nt	nt
O=C(Nc1cc(Cl)cc(Cl)c1)c1ccn2nccc2c1	135.1%[87.6 µM]	-37.4%[172 µM]	?	-1.9%[87.6 µM]	-23.8%[70.6 µM]	14.1µM*	24.1%[49.3 µM]	17.1%[49.3 µM]	?
Cc1cccc(-c2nnc(SCC(=O)N3CCCCC3)o2)c1	-35.6%	nt	nt	-4.7%	nt	nt	nt	nt	nt
COc1ccc(-c2cc(N3CCCC(NC(=O)c4ccc5[nH]ccc5c4)C3)n[nH]2)cc1 (configuration not stated)	74.2%	?	?	-22.3%	-25.3%	4.47µM*	27.8%	16.0%	4.95µM*
CCn1c2c(c(=O)n1Cc1ccccc1)CCN(C(=O)C(C)C)C2	-16.2%[87.6 µM]	i	?	-1.4%[87.6 µM]	3.5%[70.6 µM]	i	nt	nt	nt
Cc1ccc(NC(=O)C2CCN(C(=O)c3ncn4c3COC(c3ccccc3)C4)CC2)cc1 (configuration not stated)	70.9%	9.0%	-9.4%	6.0%	-23.1%	2µM*	11.6%	1.57µM*	1.76µM*
Cc1ccc(-c2cc3c(=O)n(CCNC(=O)c4ccoc4)ccn3n2)cc1C	26.8%	?	?	-18.6%	-12.1%	7.08µM*	24.8%	17.0%	?
Cc1ccc2nc(-c3ccc(NC(=O)c4ccccc4S(C)(=O)=O)cc3)sc2c1	63.9%	nt	nt	-5.7%	nt	nt	12.6%	12.6%	?
CN(C)c1cccc(C(=O)NC2CCN(c3cc(-c4ccc(Cl)cc4)[nH]n3)C2)c1 (configuration not stated)	118.5%	?	?	-12.2%	-28.5%	12.6µM*	9.9%	?	?
CN(Cc1ccccc1)C(=O)[C@H]1C[C@@H](O)[C@H](O)[C@@H]2N=C(Nc3ccc(-n4cccn4)cc3)S[C@@H]21	45.1%	?	-27.3%	1.6%	6.0%	12.6µM*	9.2%	?	?
COc1ccccc1-c1cc(C(=O)NCCc2ccc(Cl)cc2)nc2c1cnn2C	22.5%	?	?	-0.7%	nt	nt	nt	nt	nt

Screening data: PubChem BioAssay, National Center for Advancing Translational Sciences (NCATS)
